Only some compounds are listed: those with a hit (about 7.8% of all), similar ones and a draw of the others.
VACV mCherry inh: vaccinia inhibition (mCherry reporter). Vaccinia virus mCherry reporter infection, fluorescence. 0.63% of 310,000 active. AID 720579. Potency, µM (top dose mostly 36.5 µM), hits mostly inhibitors; calls by dose curve; tested in A549 cells; further: nearly all actives have a fitted effect of over 35% in size
Marburg entry inh: inhibitors of Marburg virus binding or cell entry; Potency, µM (doses to about 37.8 µM), usual class: inhibitors; AID 540276; 1.8% of 300,000 active; Marburg virus pseudotyped entry inhibition, cell reporter; calls by dose curve; tested in HEK293 cells
HCMV inh: human cytomegalovirus inhibition | HFF cells, HCMV-luciferase reporter, 72 h; hits give low values | activity change, negative = inhibition, % at 57.5 µM | 4.5% of 410,000 active; in the data active means activity change below about -60%; inconclusive means no clear call, values can overlap the other calls; inactive means above about -39%
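Two-dose cell screen: HFF monolayers treated with compounds and infected with luciferase-expressing HCMV at 1 PFU/cell, 72 h at 37C, then lysed for luciferase measurement.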
LASV entry inh: Lassa virus entry inhibition; Lassa virus pseudotype entry inhibition, cell reporter; Potency, µM (top dose mostly 37.9 µM), hits mostly inhibitors; 1.2% of 300,000 active; calls by dose curve; tested in HEK293 cells; further: nearly all actives have a fitted effect of over 50% in size
Vaccinia Venus: inhibitors of vaccinia virus (Venus reporter). Vaccinia virus Venus reporter expression, fluorescence. Potency, µM (doses to about 36.5 µM), actives largely listed as inhibitors. 0.46% of 330,000 active; calls by dose curve; tested in A549 cells; further: nearly all actives have a fitted effect of over 30% in size
HCV inhibitor: inhibitors of hepatitis C virus infection; Huh7.5.1 HCVcc-Cre infection, luciferase reporter, 44 h; Potency, µM (highest dose often 41.8 µM), most hits filed as inhibitors; 3.4% of 340,000 active; AID 651820; active means well fitted inhibition curve with a large enough effect; inconclusive means small, poorly fitted or top-dose-only effect, or another doubt; inactive means no such curve, though single readings can be large or run the other way
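Infectious HCV cell culture screen: compound-treated cells (1,000/well, pre-plated 4 h) are infected with HCVcc-Cre at roughly 0.5 moi and grown 44 h. Infection is quantified by luciferase signal after 15 min substrate incubation at room temperature.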
Hits are given with their value; - = inactive; ? = inconclusive; . = no result given; [ ] = dose if it differs, or a comment.

SMILES | VACV mCherry inh | Marburg entry inh | HCMV inh | LASV entry inh | Vaccinia Venus | HCV inhibitor
O=C(NCC(c1ccc(Cl)cc1)N1CCCCC1)c1ccc(F)cc1 (centres undefined) | - | 2.8µM | - | - | - | .
CC(=O)c1ccc(NS(=O)(=O)Cc2ccc(Cl)cc2)cc1 | . | - | - | - | . | -
CCOC(=O)/C=c1\s/c(=C\c2ccc3cc(OC)ccc3c2)c(=O)n1CC(=O)NCc1ccc2c(c1)OCO2 | - | - | -100 | - | - | -
O=C(Nc1c(O)c2ccccc2oc1=O)c1cccc(F)c1 | - | - | - | - | - | .
COc1ccccc1C1C=C(c2ccc(Cl)cc2)Nc2nc(-c3ccc(Cl)cc3)nn21 (centres undefined) | -[7.34 µM] | ? | -78 | ? | -[7.34 µM] | .
Cc1sc2ncn(CC(=O)NCCCC(=O)Nc3ccc(C(C)C)cc3)c(=O)c2c1C | - | ? | -76 | ? | - | -
COc1ccc(C(=O)Nc2ccc(NC(=O)c3ccccc3)cc2)cc1S(=O)(=O)N1CCOCC1 | - | ? | ? | . | - | ?
O=C(NCc1cccnc1)c1ccc(-c2cc3ccccc3oc2=O)cc1 | . | . | -66 | . | . | ?
CCOc1ccccc1NC(=O)c1nc(S(=O)(=O)Cc2cccc(C)c2)ncc1Cl | - | - | -113 | - | - | 2.8µM
O=C(CSc1nc(-c2ccccc2)c2ccccc2n1)Nc1ccc(F)cc1 | - | - | - | - | - | .
CCOCC(=O)Nc1nnc(COC)s1 | . | - | - | - | . | -
O=C(NCCC1=CCCCC1)c1cc(COc2ccc(F)cc2Cl)on1 | . | . | - | . | . | ?
Cc1cccc(C)c1NC(=O)CCCSc1nnc(-c2ccc(Cl)cc2)n1-c1ccccc1 | 13µM | ? | -80 | ? | ? | ?
Cc1ccc(-c2nc3ccccc3o2)cc1NC(=O)c1ccc2c(c1)OCO2 | . | - | - | - | . | -
Cc1ccc2c(c1)N(C(=O)Nc1cccc3c1CCCC3)CCO2 | - | . | - | - | - | .
COc1ccc(C(CNc2ccc(S(=O)(=O)N3CCN(C)CC3)cc2[N+](=O)[O-])N(C)C)cc1 (centres undefined) | - | ? | - | - | - | 10µM
CCCCCN(CCCCC)C(=O)[C@H](CCC(=O)O)NC(=O)c1ccc(Cl)c(Cl)c1 | . | - | . | . | . | .
CSc1ccc(C(=O)C2CCCN(S(=O)(=O)N(C)C)C2)cc1 (centres undefined) | - | - | - | - | - | -
O=C(CCNC(=O)c1ccc([N+](=O)[O-])cc1)NC1CCCc2ccccc21 (centres undefined) | - | 2µM | - | ? | - | -
Cc1ccc(-c2cn3nc(N4CCCC(C(=O)NCc5ccccc5F)C4)sc3n2)cc1 (centres undefined) | - | . | ? | ? | - | .
N=c1ccn(Cc2ccccc2Cl)cc1 | . | ? | -85.2 | - | ? | 2.51µM
Nc1ncnc2c(C3OC(CO)C(O)C3O)scc12 (centres undefined) | ? | ? | -96.7 | ? | 0.355µM | ?
CC(C)CC(=O)NC(NC(=S)Nc1ccccc1)C(Cl)(Cl)Cl (centres undefined) | - | ? | - | . | - | -
COC(=O)c1ccc(NC(=O)c2cn(-c3ccccc3)nc2-c2ccncc2)cc1 | . | 13µM | -98 | - | - | ?
COc1ccccc1C(=O)Nc1ccccc1OCc1cc(=O)n2ccccc2n1 | - | . | - | - | - | .
SMILES | VACV mCherry inh | Marburg entry inh | HCMV inh | LASV entry inh | Vaccinia Venus | HCV inhibitor
Cc1cccc(OCC(=O)Nc2nnn(C)n2)c1C | - | - | -102 | - | - | -
COc1cc(C(=S)N2CCN(C(c3ccccc3)c3ccccc3)CC2)cc(OC)c1O | . | . | - | . | . | 11µM
Cc1ccc(C(=O)N2c3ccccc3OCC2C)cc1 (centres undefined) | . | . | - | . | . | -
CN(C)c1ncnc2sc(-c3ccccc3)cc12 | - | ? | - | - | - | 11µM
Cn1c2c(c(=O)n(C)c1=O)C(C(F)(F)F)(C(F)(F)F)N=C(c1ccc(Cl)cc1)N2 | ? | 1µM | . | 2.8µM | ? | 1.6µM
Cc1ccc(S(=O)(=O)c2nc(S(=O)(=O)c3ccccc3)sc2N2CCN(C)CC2)cc1 | . | . | -99 | . | . | -
Cc1cccc(C)c1Nc1c(-c2ccc(Cl)s2)nc2ncccn12 | - | ? | - | - | - | .
C=CCOc1ccccc1CN1CCC(n2nccc2NC(=O)C2CCOC2)CC1 (centres undefined) | - | - | ? | - | - | -
CCOC(=O)CN1C(=O)N(c2ccc(C)c(C)c2)S(=O)(=O)c2ccccc21 | - | . | - | - | - | .
CC[C@H]1OC(=O)C[C@@H](O)[C@H](C)[C@@H](O[C@@H]2O[C@H](C)[C@@H](O)[C@H](N(C)C)[C@H]2O)[C@@H](CCN2C[C@H](C)C[C@H](C)C2)C[C@@H](C)C(=O)/C=C/C(C)=C/[C@@H]1CO[C@@H]1O[C@H](C)[C@@H](O)[C@@H](OC)[C@H]1OC | - | . | . | . | - | .
CCOc1cc(/C=N/O)ccc1OCc1ccc([N+](=O)[O-])cc1 | - | ? | - | - | - | ?
Cc1ccc(CNC(=O)c2ccc3c(c2)N(Cc2cccc(C)c2)C(=O)CS3)cc1 | - | - | - | ? | - | .
CN(C)CCNC(=S)Nc1ccc(-c2nc3ccccc3[nH]2)cc1 | . | ? | - | - | . | -
CCOC(=O)CNC(=O)N1CCCN(S(=O)(=O)c2ccc3c(ccn3CC)c2)CC1 | - | . | - | - | - | .
CC(C)CCNC(=O)CCCN1C(=O)c2ccccc2Sc2ncccc21 | - | . | - | ? | - | .
CCc1ccc(NC(=O)C(=O)NCCc2csc(-c3cccc(F)c3)n2)cc1 | - | . | - | - | - | .
O=C(Cc1ccc(Cl)cc1)Nc1ccc2oc(=O)ccc2c1 | - | - | -64 | - | - | ?
COC(=O)CN1C(=O)C(O)(CC(=O)c2ccc(Cl)cc2)c2ccccc21 (centres undefined) | - | . | - | . | - | -
O=C(NC(=S)Nc1ccc(F)cc1)c1ccc2c(c1)OCCO2 | . | ? | - | 13µM | . | ?
O=S(=O)(Nc1cccc(-c2cn3cccnc3n2)c1)c1ccc(-c2ccccc2)cc1 | . | - | -77 | - | - | 4.5µM
CCOC(=O)N1CCN(C(=O)COc2cccc3c2CCN(CC)C3=O)CC1 | - | - | - | - | - | -
CCC12C=C(C=Cc3ccccc3)C(CC)(C1)C(c1ccccc1)CC2=O (centres undefined) | . | - | . | . | . | .
CCCCn1c(N)c(NCC(C)C)c(=O)[nH]c1=O | - | - | -91 | - | - | -
C=CCNC(=O)C(=O)Nc1ccc2c(c1)N(S(=O)(=O)c1cccs1)CCC2 | ? | ? | - | 8.9µM | ? | ?
CCCC12C(=O)C(C)(C(c3ccccc3)=C1c1ccccc1)C1C(=O)N(c3ccc(C)cc3)C(=O)C12 (centres undefined) | - | ? | -87 | ? | - | 4.5µM
CCOc1ccccc1C1CC(=O)Nc2c1c(=O)n(C)c1ncnn21 (centres undefined) | - | - | - | - | - | .
O=C(CCN1CCOCC1)NNC(=O)/C(=C/c1ccccc1)NC(=O)c1ccccc1 | - | ? | - | 11µM | - | -
CC(C)C(NC(=O)c1ccoc1)c1nnc2n1CCN(Cc1ccc3c(c1)Cc1ccccc1-3)CC2 (centres undefined) | - | . | . | . | - | .
CCc1ccc(C2Sc3ccccc3NC3=C2C(=O)c2ccccc23)cc1 (centres undefined) | - | ? | -85 | ? | - | .

Screens deposited in PubChem BioAssay by National Center for Advancing Translational Sciences (NCATS).
